This is an account of results in PubChem BioAssay.

Values without a mark were called inactive. For some of these results: Potency and affinity values are given separately. Active and inactive are the calls of the source. Unless noted, no rule for the calls is given here.

The nature of test [1]: antimalarial activity against Dd2 strain (AID 2302;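 active = growth inhibition above 50% at the single 2 µM test dose, taken to imply half-maximal potency below 2 µM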;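 also: 0% = DMSO untreated growth and 100% = chloroquine plus artemisinin killed control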). The settings on record: P. falciparum Dd2 in RBCs, LDH growth readout, 72 h; at 2 µM; stronger effect = higher value.
A short description of test [2]: human hepatoma cell viability loss – ATP luminescence, cytotoxicity control for P. falciparum antimalarial project, primary screen (AID 2303;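 active = inhibition above 50%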;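 also: 0% = DMSO wells and 100% = digitonin-killed cells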). The settings on record: HepG2 viability, 24-48 h, at 10 µM, stronger effect = higher value.
Test [3] deals with L-lactate dehydrogenase (Plasmodium falciparum (isolate CDC / Honduras)) (UniProt Q27743). In words: PfLDH activity inhibition – cell lysate, 3D7 strain, counter-screen for P. falciparum growth inhibition project (AID 2304).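 Also: 0% = vehicle and 100% = reference inhibitor.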 The note with it: P. falciparum 3D7 crude extract, LDH APAD/NBT absorbance; at 2 µM; stronger effect = higher value.
Test [4] is described as follows: inhibition of 3D7 malaria parasite growth – strain 3D7 (AID 2306).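 Also: 0% = DMSO wells and 100% = chloroquine plus artemisinin control wells.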 The settings on record: P. falciparum 3D7 erythrocytic growth, LDH absorbance, 72 h; at 2 µM; stronger effect = higher value.
In test [5] the target is Calcium-dependent protein kinase 1 (Plasmodium falciparum (isolate 3D7)) (UniProt P62344). In words: PfCDPK1 kinase inhibitors, biochemical, TCAMS library (AID 1159585; cut-off not given, nearly all actives have IC50 up to about 0.98 µM;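 also: inhibitors leave more ATP so luminescence rises with inhibition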). The settings on record: recombinant PfCDPK1, Kinase-Glo ATP depletion luminescence.
Test [6] addresses Plasmodium falciparum protein kinase 6 (PK6, PF3D7_1337100) (UniProt Q8IDW1). The test is described as follows: PfPK6 kinase inhibitors, biochemical, TCAMS library (AID 1159586). The note with it: recombinant PfPK6, Kinase-Glo ATP depletion luminescence.
The target of test [7] is Protein kinase 7 (PK7), Plasmodium falciparum 3D7 (PF3D7_0213400) (UniProt Q7YTF7). The test is described as follows: inhibition of Plasmodium PK7 catalytic activity – biochemical, TCAMS antimalarial set, Kinase-Glo luminescence (AID 1159587). The note with it: recombinant PfPK7, Kinase-Glo ATP depletion luminescence.
The target in test [8] is Calcium-dependent protein kinase 4 (Plasmodium falciparum (isolate 3D7)) (UniProt Q8IBS5). The test is described as follows: PfCDPK4 kinase inhibitors, biochemical, TCAMS library (AID 1159588; cut-off not given, nearly all actives have IC50 up to about 0.91 µM). The settings on record: recombinant PfCDPK4, Kinase-Glo ATP depletion luminescence.
Sequence of Calcium-dependent protein kinase 4 (Plasmodium falciparum (isolate 3D7)) (Q8IBS5 whole entry, looked up): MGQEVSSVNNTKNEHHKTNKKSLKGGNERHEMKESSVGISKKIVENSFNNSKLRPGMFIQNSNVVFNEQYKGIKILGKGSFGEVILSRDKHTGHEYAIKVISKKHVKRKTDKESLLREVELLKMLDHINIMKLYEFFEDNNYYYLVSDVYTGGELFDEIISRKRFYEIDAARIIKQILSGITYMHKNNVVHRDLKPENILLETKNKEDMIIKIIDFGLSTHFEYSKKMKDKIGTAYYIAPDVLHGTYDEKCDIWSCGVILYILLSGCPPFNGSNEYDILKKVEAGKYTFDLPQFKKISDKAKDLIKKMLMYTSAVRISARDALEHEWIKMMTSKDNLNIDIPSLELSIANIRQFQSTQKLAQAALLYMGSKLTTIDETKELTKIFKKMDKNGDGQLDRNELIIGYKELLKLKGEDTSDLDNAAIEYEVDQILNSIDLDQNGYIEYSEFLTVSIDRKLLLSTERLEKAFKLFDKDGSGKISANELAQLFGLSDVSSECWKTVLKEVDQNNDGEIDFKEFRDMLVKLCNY

Sequence of Calcium-dependent protein kinase 1 (Plasmodium falciparum (isolate 3D7)) (P62344 whole entry, looked up): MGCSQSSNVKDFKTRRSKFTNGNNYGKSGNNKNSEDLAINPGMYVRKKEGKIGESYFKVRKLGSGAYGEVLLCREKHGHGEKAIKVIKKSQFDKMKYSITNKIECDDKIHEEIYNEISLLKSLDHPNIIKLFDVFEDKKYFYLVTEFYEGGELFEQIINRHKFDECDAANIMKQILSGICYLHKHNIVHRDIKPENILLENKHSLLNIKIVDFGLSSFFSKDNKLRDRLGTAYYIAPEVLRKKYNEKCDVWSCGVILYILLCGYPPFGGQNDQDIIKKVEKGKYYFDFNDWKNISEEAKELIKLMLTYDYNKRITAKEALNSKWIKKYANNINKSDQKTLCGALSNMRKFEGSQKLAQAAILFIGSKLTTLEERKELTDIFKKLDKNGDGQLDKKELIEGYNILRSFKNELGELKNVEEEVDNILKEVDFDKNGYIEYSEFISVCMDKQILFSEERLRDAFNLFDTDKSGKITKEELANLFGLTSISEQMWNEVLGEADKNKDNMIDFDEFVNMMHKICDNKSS
Sequence of L-lactate dehydrogenase (Plasmodium falciparum (isolate CDC / Honduras)) (Q27743 whole entry, looked up): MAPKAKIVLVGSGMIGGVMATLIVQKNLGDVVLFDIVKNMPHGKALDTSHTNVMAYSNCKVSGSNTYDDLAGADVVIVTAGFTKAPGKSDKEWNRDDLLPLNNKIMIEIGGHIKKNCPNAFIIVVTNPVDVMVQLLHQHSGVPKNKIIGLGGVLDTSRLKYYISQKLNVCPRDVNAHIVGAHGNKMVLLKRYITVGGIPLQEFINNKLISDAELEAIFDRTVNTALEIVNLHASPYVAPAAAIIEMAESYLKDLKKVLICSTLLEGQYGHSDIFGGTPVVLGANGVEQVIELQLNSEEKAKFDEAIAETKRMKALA
Sequence of Plasmodium falciparum protein kinase 6 (PK6, PF3D7_1337100) (Q8IDW1 1-305): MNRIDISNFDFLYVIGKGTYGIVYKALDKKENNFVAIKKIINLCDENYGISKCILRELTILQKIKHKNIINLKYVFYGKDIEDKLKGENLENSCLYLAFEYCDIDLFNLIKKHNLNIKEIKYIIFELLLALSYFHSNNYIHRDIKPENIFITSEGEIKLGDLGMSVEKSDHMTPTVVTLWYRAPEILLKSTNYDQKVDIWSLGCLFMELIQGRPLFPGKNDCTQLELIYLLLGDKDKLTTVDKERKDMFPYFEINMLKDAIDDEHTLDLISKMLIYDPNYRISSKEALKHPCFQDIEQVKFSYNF
Sequence of Protein kinase 7 (PK7), Plasmodium falciparum 3D7 (PF3D7_0213400) (Q7YTF7 1-343): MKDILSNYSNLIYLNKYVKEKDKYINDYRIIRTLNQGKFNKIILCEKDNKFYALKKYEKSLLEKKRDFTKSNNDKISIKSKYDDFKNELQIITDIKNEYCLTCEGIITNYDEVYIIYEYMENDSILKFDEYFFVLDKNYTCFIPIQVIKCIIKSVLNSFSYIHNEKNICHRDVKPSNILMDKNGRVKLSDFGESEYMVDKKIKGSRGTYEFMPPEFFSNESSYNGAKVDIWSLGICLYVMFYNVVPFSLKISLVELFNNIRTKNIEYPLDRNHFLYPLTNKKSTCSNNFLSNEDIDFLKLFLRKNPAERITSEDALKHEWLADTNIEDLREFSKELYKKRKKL

As for `O=C(Nc1cc(C(F)(F)F)cc(C(F)(F)F)c1)c1cccc([N+](=O)[O-])c1`, the growth inhibition in test [1] was 15%; in test [4], 93% (active). Further, the results for the inhibition in test [2] and in test [3] were 23% and -2%, respectively. The result in test [5], in test [6], in test [7] and in test [8] was inactive.
As to `Cc1cc(Nc2cccc(C(F)(F)F)c2)nc(Nc2cccc(C(F)(F)F)c2)n1`, the growth inhibition was 73% (active) in test [1] and 100% (active) in test [4]. Also, the inhibition is -1% in test [2] and -3% in test [3]. The result in test [5], in test [6], in test [7] and in test [8] was inactive.
As to `CCCN(Cc1nnc(-c2ccco2)o1)C(=O)C1CCCN(C(=O)c2ccc(Cl)cc2)C1` (stereo not given), the growth inhibition in test [1] and in test [4] was 96% (active) each time. In addition, the inhibition is -3% in test [2] and -1% in test [3]. The result in test [5], in test [6], in test [7] and in test [8] was inactive.
As to `NC(=O)c1cccc(Nc2nccc(Nc3ccc(Oc4ccc5ccccc5c4)cc3)n2)c1`, the growth inhibition is 31% in test [1] and 96% (active) in test [4]. The values for the inhibition in test [2] and in test [3] were 15% and 5%, respectively. Further, the outcome in test [5], in test [6], in test [7] and in test [8] was inactive.
Consider `N#Cc1ccc(NC(=NCc2ccc(Cl)cc2Cl)Nc2cccc(Cl)c2Cl)c(O)c1`, for which the growth inhibition was 75% (active) in test [1] and 97% (active) in test [4]. For the same compound, the inhibition in test [2] is 3%; in test [3] it was -6%. The outcome in test [5], in test [6], in test [7] and in test [8] was inactive.
With `CCOc1ccc(Nc2ccc3nonc3c2S(=O)(=O)Nc2ccc(OCC)cc2)cc1`, the growth inhibition in test [1] is 93% (active); in test [4], 100% (active). Further, the values for the inhibition in test [2] and in test [3] were 6% and -2%, respectively. The result in test [5], in test [6], in test [7] and in test [8] was inactive.
Consider `CCCNCc1ccc(-c2ccc(CN(Cc3ccc4c(c3)OCO4)C(=O)[C@H]3CCCO3)cc2)nc1`, for which the growth inhibition was 39% in test [1] and 90% (active) in test [4]. The inhibition is 18% in test [2] and -3% in test [3]. The outcome in test [5], in test [6], in test [7] and in test [8] was inactive.
Regarding `COc1cccc(Nc2nc(Nc3cccc(C#N)c3)cc(C(F)(F)F)n2)c1`, the figures for the growth inhibition in test [1] and in test [4] were 45% and 99% (active), respectively. Also, the figures for the inhibition in test [2] and in test [3] were 15% and 3%, respectively. The result in test [5], in test [6], in test [7] and in test [8] was inactive.
Turning to `Oc1ccc(CN2CCC(NCc3cccc4ccccc34)CC2)cc1`, the growth inhibition in test [1] was 8%; in test [4] it was 97% (active). In addition, the figures for the inhibition in test [2] and in test [3] were 8% and -3%, respectively. The result in test [5], in test [6], in test [7] and in test [8] was inactive.
Take `O=C(/C=C/c1ccc(Cl)c(Cl)c1)NCCCCCN1CCCC(C(=O)Nc2ccc(Cl)cc2)C1` (stereo not given): the growth inhibition in test [1] was -3%; in test [4] it was 98% (active). Further, the inhibition in test [2] was 35%; in test [3] it was -3%. The result in test [5], in test [6], in test [7] and in test [8] was inactive.
For `CN1CCN(c2cc(NC(=O)c3ccc(-c4ccc(C#N)cc4)cc3)ccc2Cl)CC1`, the values for the growth inhibition in test [1] and in test [4] were 94% (active) and 101% (active), respectively. The values for the inhibition in test [2] and in test [3] were 29% and -5%, respectively. Besides, the outcome in test [5], in test [6], in test [7] and in test [8] was inactive.
Consider `FC(F)(F)COc1ccc2ccccc2c1CCNCCCCNCCc1c(OCC(F)(F)F)ccc2ccccc12`, for which the growth inhibition is 53% (active) in test [1] and 100% (active) in test [4]. In addition, the inhibition in test [2] is 99% (active); in test [3], 0%. The result in test [5], in test [6], in test [7] and in test [8] was inactive.
For `COc1ccc(CN2CCC(CNCCc3ccccc3Oc3ccccc3)CC2)cc1`, the growth inhibition was 56% (active) in test [1] and 85% (active) in test [4]. Also, the inhibition in test [2] is 99% (active); in test [3], 0%. The outcome in test [5], in test [6], in test [7] and in test [8] was inactive.
Consider `Cn1cncc1C(=O)Nc1cccc(-c2ccc(-c3nc4ccc(C(F)(F)F)cc4[nH]3)cc2)c1`, for which the figures for the growth inhibition in test [1] and in test [4] were 98% (active) and 97% (active), respectively. For the same compound, the inhibition is 4% in test [2] and 1% in test [3]. For the same compound, the outcome in test [5], in test [6], in test [7] and in test [8] was inactive.
With `Cc1cc(NCCCOc2ccc(Cl)cc2)nc(NCc2ccccc2)n1`, the growth inhibition is 20% in test [1] and 95% (active) in test [4]. Besides, the inhibition in test [2] was 45%; in test [3] it was 0%. The outcome in test [5], in test [6], in test [7] and in test [8] was inactive.
Turning to `Cn1cnc(CCNC(=O)c2ccc(-c3ccc(-c4nc5ccc(F)cc5[nH]4)cc3)cc2)c1`, the values for the growth inhibition in test [1] and in test [4] were 15% and 92% (active), respectively. Also, the results for the inhibition in test [2] and in test [3] were 17% and 0%, respectively. In addition, the outcome in test [5], in test [6], in test [7] and in test [8] was inactive.
`C=CC[C@@H](C(=O)OCC)[C@@H]1[C@@H](N(CC=C)C(=O)OC(C)(C)C)CCN1C(=O)OCc1ccccc1`: the values for the growth inhibition in test [1] and in test [4] were 68% (active) and 92% (active), respectively. Further, the inhibition in test [2] was 2%; in test [3], 4%. The outcome in test [5], in test [6], in test [7] and in test [8] was inactive.
For the compound `COc1ccc(-c2cccc(NC(=O)c3cccc(Cl)c3)c2)cc1CN1CCCN(C)CC1`, the growth inhibition was 99% (active) in test [1] and 101% (active) in test [4]. Also, the inhibition in test [2] is 20%; in test [3], 6%. Besides, the outcome in test [5], in test [6], in test [7] and in test [8] was inactive.
For the compound `Cc1ccc(Cl)cc1N1CCN(CCCNC(=O)C2CCN(c3nc4ccccc4[nH]3)CC2)CC1`, the results for the growth inhibition in test [1] and in test [4] were -3% and 88% (active), respectively. In addition, the inhibition in test [2] is 41%; in test [3], -1%. In addition, the result in test [5], in test [6], in test [7] and in test [8] was inactive.
Take `CC(=O)c1cccc(NC(=O)c2ccc(Cl)c(S(=O)(=O)N3CCc4ccccc43)c2)c1`: the values for the growth inhibition in test [1] and in test [4] were 11% and 93% (active), respectively. Moreover, the inhibition was 13% in test [2] and 0% in test [3]. Besides, the result in test [5], in test [6], in test [7] and in test [8] was inactive.
